# High-throughput results as filed in PubChem.
# An excerpt weighted towards active compounds, which were near 9.3% of everything screened.
# NPC1 promoter act – activators of NPC1 promoter | Potency, µM (doses to about 9.22 µM), for inactives: at the top dose activation, actives largely listed as activators | hit rate 2.4% among 320,000 | Huh7 NPC1 promoter luciferase reporter, 24 h | AID 485313; note: % of control where 0% means no effect; nearly all actives have a fitted effect of over 60% in size
#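 Quantitative HTS used a cell-based reporter: Huh7 cells stably bearing the NPC1 promoter upstream of luciferase were treated with compounds for 24 h, and promoter activation was read as luminescence.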
# Rab9 prom act – Rab9 promoter activation. Huh7 Rab9 promoter-luciferase reporter, luminescence, 24 h. Potency, µM (top dose mostly 9.22 µM), for the others: top-dose activation, negative = inhibition, hits mostly activators. hit rate 2.8% among 320,000. AID 485297; note: % of control where 0% means no effect; nearly all actives have a fitted effect of over 60% in size
#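 Cell-based reporter: Huh7 stable for Rab9 promoter-driven luciferase, plated in reduced-serum medium with 10% FBS at 1500 cells/well, compound-treated 24 h at 37 °C, luminescence read after 10 min reagent.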
# ELG1 DNA repair – ELG1-dependent DNA repair inhibition | HEK293T ELG1-luciferase reporter, luminescence, 16 h; DNA damage induced by 5-fluorouridine | Potency, µM (highest dose often 46.1 µM), for the others: at the top dose activity change, negative = inhibition, usual class: inhibitors | hit rate 2.3% among 330,000 | AID 504467; note: % is set by controls: 0 for no effect and ±100 for the full control effect; nearly all actives have a fitted effect of over 55% in size
#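 Step one: seed 2,000 cells per well. Step two: pin-transfer compound or DMSO alongside 5-fluorouridine. Step three: incubate 16 hr, 37 °C, 5% CO2. Step four: add ONE-Glo, wait 30 min, read luminescence.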
# FLuc counter – counter-screen for miR-21 project: firefly luciferase inhibitors or activators; P08659; purified FLuc, Km substrates, luminescence inhibition; Potency, µM (top dose mostly 57.5 µM), for inactives: at the top dose activity change, negative = inhibition, actives largely listed as inhibitors; hit rate 6.9% among 360,000;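 note: plate controls were vehicle for no effect and reference inhibitor for full effect; nearly all actives have a fitted effect of over 55% in size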
# Target sequence (P08659 whole entry, looked up): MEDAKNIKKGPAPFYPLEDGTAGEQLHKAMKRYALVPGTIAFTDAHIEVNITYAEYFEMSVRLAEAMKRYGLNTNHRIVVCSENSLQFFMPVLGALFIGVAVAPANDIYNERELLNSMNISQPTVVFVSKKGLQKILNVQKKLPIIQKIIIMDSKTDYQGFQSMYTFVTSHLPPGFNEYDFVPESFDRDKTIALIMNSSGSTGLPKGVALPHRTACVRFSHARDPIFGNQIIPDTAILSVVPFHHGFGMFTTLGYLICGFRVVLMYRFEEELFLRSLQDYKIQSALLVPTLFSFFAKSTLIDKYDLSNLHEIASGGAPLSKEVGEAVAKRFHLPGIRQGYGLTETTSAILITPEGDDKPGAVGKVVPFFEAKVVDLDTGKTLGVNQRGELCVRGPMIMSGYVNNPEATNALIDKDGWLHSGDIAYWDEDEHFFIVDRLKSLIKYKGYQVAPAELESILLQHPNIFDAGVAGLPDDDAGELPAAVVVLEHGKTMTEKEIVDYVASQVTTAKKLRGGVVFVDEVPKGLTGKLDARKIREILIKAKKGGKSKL
#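 Purified P. pyralis luciferase (10nM final) with 10uM D-luciferin and 10uM ATP (Km levels) in 50mM Tris acetate pH 7.5, 10mM Mg acetate, 0.01% Tween-20, 0.05% BSA; qHTS 6-point titration, ~60 µM downward; luminescence read.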
# SMN2 splice up – SMN2 splice variant enhancement | HEK293 SMN2-luciferase splicing reporter, luminescence, 30-36 h | Potency, µM (series often up to 46.1 µM), for inactives: at the top dose activity change, positive = activation, usual class: activators | hit rate 2.8% among 210,000; note: % of control where 0% means no effect; nearly all actives have a fitted effect of over 55% in size
#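 qHTS luciferase splicing reporter: luminescence rises when SMN2 exon 7 is included in transfected HEK293 cells. Compound exposure lasted 30-36 h at 37C, with 4.5 mM final sodium butyrate as control, followed by a ONE-Glo read.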
# ELG1 genotoxic – inducers of genotoxicity in HEK293T ELG1-luciferase cells; hit rate 1.3% among 330,000; AID 504466; Potency, µM (doses to about 46 µM), without a hit: top-dose activity change, positive = activation, usual class: activators; HEK293T ELG1-luciferase reporter, luminescence, 16 h; note: % of control where 0% means no effect; nearly all actives have a fitted effect of over 60% in size
#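 Cells (2,000/well) expressing the ELG1-luciferase fusion are dosed by pin tool and kept 16 hr at 37 °C, 5% CO2. Signal comes from ONE-Glo luciferase reagent after 30 min at room temperature.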
# * hit, by the source's call; ? = inconclusive; · = not tested or not shown; [ ] = remark or other dose. Calls come from the whole dose curve; as a rule, active = well fitted curve in the direction sought with a large enough effect; inconclusive = small, poorly fitted or top-dose-only effect, or another doubt; inactive = no such curve, though single readings can be large; an effect the other way counts as inactive or inconclusive. Potency is the fitted concentration of half-maximal effect.
SMILES,NPC1 promoter act,Rab9 prom act,ELG1 DNA repair,FLuc counter,SMN2 splice up,ELG1 genotoxic
O=C(NCc1ccc(F)cc1)c1ccc2c(Cl)c3c(nc2c1)CCCC3,·,·,·,-2%,-15%,·
COC(=O)c1cccc(CSc2nc3ccccc3[nH]2)c1,2.5µM*,?,?,7.6µM*,3.2µM*,?
CCCC(=O)Nc1cc(-c2nc3ncccc3o2)ccc1C,2%,-1%,14%,-12%,6%,11%
Cc1nn(-c2ccccc2)c(Cl)c1/C=N/NC(=O)c1ccco1,3.2µM*,2.5µM*,?,3.8µM*,22µM*,?
O=C(Cc1sc(Nc2ccccc2)nc1-c1ccccc1)NCc1ccccn1,?,?,?,19µM*,13µM*,?
COc1cc(/C=N/NC(N)=S)ccc1OC(=O)c1ccc(C)cc1,3%,0%,?,-11%,21%,-8%
Cc1ccccc1Nc1nc(-c2ccccc2)c(C(=O)Nc2cccnc2)s1,0%,2%,23µM*,15µM*,4%,-2%
COc1ccc(Cn2cccc(NC(=O)Nc3cccc(OC)c3)c2=O)cc1,0%,2%,?,21µM*,·,-7%
CC(=O)NC(CC(=O)NCc1ccncc1)c1ccccc1 (configuration not stated),2%,-2%,9%,-2%,·,3%
CCC(=O)N(CC)c1nc(-c2ccc(OC)cc2)cs1,4.5µM*,?,?,15µM*,7%,7%
COc1ccc(-c2cccc(C(=O)Nc3ccc(OC)c(OC)c3)c2)cc1,-9%,0%,-18%,11µM*,-23%,0%
CCOc1cccc2cc(C(=O)NCc3ccc(F)cc3)c(=N)oc12,-3%,-2%,0%,15µM*,·,?
CCOc1ccccc1/C=C(/C#N)C(N)=O,2%,-2%,?,5%,·,3%
O=S(=O)(Nc1cccc(-c2ccc(N3CCCCCC3)nn2)c1)c1ccc(F)cc1,?,?,?,5.4µM*,·,?
CCN(CC)c1ccc(NC(=S)Nc2ccc(F)cc2)cc1,3%,6%,18%,?,-2%,-4%
O=C(/C=C/c1ccc2c(c1)OCO2)NCCSCc1ccc(Cl)cc1Cl,1%,-2%,1%,?,-26%,0%
Cc1nc2ccc(NC(=O)c3cccnc3)cc2s1,-3%,16%,12%,-7%,10%,8%
O=C(NCc1ccccc1)c1ccc2c(=O)[nH]c3c(C(=O)NCC4CCCO4)sc(=S)n3c2c1 (configuration not stated),-4%,5%,-7%,27µM*,18%,-5%
Cc1cc(OCC(=O)Nc2cccnc2)c2c(C)c(C)c(=O)oc2c1,0%,-8%,?,0%,·,4%
Cc1ccc(/C=C/C(=O)Nc2ccc(S(=O)(=O)Nc3cc(C)nc(C)n3)cc2)cc1,3%,-1%,1%,11µM*,·,1%
COc1ccc(C2=CC(=O)C=CC2=O)cc1,-2%,-3%,2%,8.5µM*,·,0%
COc1cccc2sc(NC(=O)c3ccc4c(c3)OCCO4)nc12,·,·,·,0.95µM*,·,·
COc1ccc(N=Cc2c(O)c3ccccc3n2C(C)=O)cc1,?,?,?,1.1µM*,·,13%
Cn1c(N)c(C(=O)COC(=O)[C@@H]2CCCN2S(=O)(=O)c2ccc(Cl)cc2)c(=O)n(C)c1=O,-2%,-8%,8%,6%,·,0%
Cc1cc(=O)oc2cc(NC(=O)c3ccccc3OC(F)F)ccc12,4µM*,3.2µM*,?,?,·,?
SMILES,NPC1 promoter act,Rab9 prom act,ELG1 DNA repair,FLuc counter,SMN2 splice up,ELG1 genotoxic
CCOc1ccc(CCNC(=O)c2ccc(Nc3nc4ccccc4n4nnnc34)cc2)cc1OCC,·,·,·,-5%,3%,·
O=C(Nc1ccc(Cl)cc1)Nc1ccccc1C(=O)NCc1ccco1,5%,7%,19%,19µM*,13%,18%
Cc1ccc2nc(-c3cccnc3)oc2c1,?,1.3µM*,?,8.5µM*,?,?
Oc1ccc2ccccc2c1C=Nc1ccccc1Br,-4%,2%,-6%,11µM*,·,0%
CC(C)(CO)NC(=O)CCCOc1ccc(Cl)cc1Cl,?,?,?,?,10µM*,11µM*
COc1ccc(CCNC(=O)C2CCCN2C(=O)Nc2ccc(Cl)cc2)cc1OC (configuration not stated),1%,-1%,-11%,5%,·,-7%
Cc1ccc(NC(=O)/C=C/c2ccco2)cc1F,·,·,·,5.4µM*,·,·
CSc1cccc(NC(=O)Cn2c(=O)n(Cc3ccccc3)c(=O)c3sc4ccccc4c32)c1,·,·,·,-1%,-1%,·
N#CCCN(C(=O)COc1ccc(C#N)cc1)c1ccc(F)cc1,0%,-11%,-7%,-2%,4%,-5%
C=CCn1c(NCCc2ccccc2)nc2c1c(=O)n(C)c(=O)n2C,-11%,-23%,?,-1%,-65%,-9%
CCCCCC(=O)Nc1nc(C)c(-c2csc(Nc3ccc(Cl)cc3)n2)s1,0%,-9%,?,?,-24%,0%
CC(C)(C)c1ccc(-c2nc3cc(N)ccc3o2)cc1,0.32µM*,0.63µM*,?,0.43µM*,·,1.3µM*
COc1ccc(-c2nc(SCC(=O)Nc3ccccc3)c(-c3ccc(F)cc3)[nH]2)cc1OC,·,·,·,?,-10%,·
Cn1c(NC(=O)c2ccc(Cl)cc2Cl)cc(=O)n(C)c1=O,-4%,-8%,10%,14%,-11%,5%
CCn1cc(C(=O)NCCCOC(C)C)c(=O)c2cc(S(=O)(=O)N(C)C3CCCCC3)ccc21,·,·,·,-2%,-6%,·
CCOC(=O)c1sc(NC(=O)Nc2ccccc2Cl)cc1C,0.71µM*,0.63µM*,?,0.43µM*,0.71µM*,?
CS(=O)(=O)N1CCc2cc(-c3csc(NC(=O)Cc4ccccc4)n3)ccc21,-3%,-9%,18µM*,?,-99%,-6%
Cc1cccc(NC(=O)CCc2c(C)nn(-c3ccc(N4CCOCC4)nn3)c2C)c1,28%,26%,?,15µM*,·,6%
O=C(Nc1nc(-c2cccs2)cs1)c1ccc(Cl)s1,25%,23%,?,13µM*,-94%,?
CCOc1ccc(NC(=O)Cn2cc(C(=O)c3ccccc3)c(=O)c3cc4c(cc32)OCO4)cc1,·,·,·,-5%,-6%,·
CS(=O)(=O)N(CC(=O)N1CCN(Cc2ccc3c(c2)OCO3)CC1)Cc1ccc(Cl)cc1,-2%,0%[1.84 µM],12µM*,7%,-48%,-15%
CC1CCN(C(=O)c2ccc(S(=O)(=O)Cc3ccccc3F)c([N+](=O)[O-])c2)CC1,0%,2%,21µM*,0%,-19%,-10%
c1cc(CNc2ccc3c(c2)OCCO3)ccn1,0%,1%,?,?,11%,18µM*
